# Test results as given in paper PMC7862700, “An all-to-all approach to the identification of sequence-specific readers for epigenetic DNA modifications on cytosine”.
# Key:
# Assay in all cases: DAPPL (digital affinity profiling via proximity ligation, sequencing); 10 mM Tris-HCl pH 7.5, 50 mM NaCl, 1 mM DTT, 4% glycerol, room temperature, 30 min; GST-TFs on glutathione beads, 16-mer random dsDNA library, 0.1% formaldehyde crosslink after washing; high values mean tight binding
# FLI1 = target: T1, FLI1 (Homo sapiens, UniProt Q01543 1-452); settings: protein: recombinant; tags: N-terminal GST; dsDNA, one strand shown
# T1 sequence: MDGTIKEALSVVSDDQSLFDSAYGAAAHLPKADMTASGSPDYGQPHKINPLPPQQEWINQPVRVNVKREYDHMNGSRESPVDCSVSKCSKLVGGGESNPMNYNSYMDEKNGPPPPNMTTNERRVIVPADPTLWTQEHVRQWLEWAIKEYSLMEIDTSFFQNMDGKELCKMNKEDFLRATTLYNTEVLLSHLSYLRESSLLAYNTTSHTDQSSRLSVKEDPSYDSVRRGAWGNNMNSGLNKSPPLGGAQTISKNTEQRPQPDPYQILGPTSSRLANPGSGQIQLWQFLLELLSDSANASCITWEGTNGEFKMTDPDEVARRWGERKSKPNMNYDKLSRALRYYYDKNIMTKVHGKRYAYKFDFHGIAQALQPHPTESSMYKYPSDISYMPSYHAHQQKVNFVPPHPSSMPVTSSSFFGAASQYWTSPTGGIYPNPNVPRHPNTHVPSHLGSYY
# Outline: (§1)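 A tag-only sample was pooled with DNA-barcoded human transcription factors that had been expressed in yeast as GST fusions and captured on glutathione beads. The pools were incubated for 30 min at room temperature with 200 nmole of a random double-stranded 16-mer DNA library in Tris/NaCl/DTT/glycerol buffer, then washed, crosslinked with 0.1% formaldehyde, proximity-ligated (BsaI/T4 ligase, 1 h, 37 °C), PCR-amplified and sequenced on an Illumina NextSeq500. Binding signal is each hexamer's read frequency for a factor divided by its frequency for the tag-only sample.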
# ELK1 = target: T2, ELK1 (Homo sapiens, UniProt P19419 1-428); settings: protein: recombinant; tags: N-terminal GST; dsDNA, one strand shown
# T2 sequence: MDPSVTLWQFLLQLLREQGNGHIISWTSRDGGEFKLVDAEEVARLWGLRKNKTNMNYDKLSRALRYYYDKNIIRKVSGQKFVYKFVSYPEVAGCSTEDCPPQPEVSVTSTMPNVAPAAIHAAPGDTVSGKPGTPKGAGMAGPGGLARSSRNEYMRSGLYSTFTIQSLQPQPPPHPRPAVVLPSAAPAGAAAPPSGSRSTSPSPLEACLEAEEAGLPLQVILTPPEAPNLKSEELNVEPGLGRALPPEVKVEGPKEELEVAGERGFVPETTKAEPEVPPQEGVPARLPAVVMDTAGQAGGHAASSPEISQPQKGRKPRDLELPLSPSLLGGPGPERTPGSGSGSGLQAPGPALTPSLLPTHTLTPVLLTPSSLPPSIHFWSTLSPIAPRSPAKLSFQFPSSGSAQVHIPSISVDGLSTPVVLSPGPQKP
# Outline: as §1
# GABPA = target: T3, GABPA (Homo sapiens, UniProt Q06546 1-454); settings: protein: recombinant; tags: N-terminal GST; dsDNA, one strand shown
# T3 sequence: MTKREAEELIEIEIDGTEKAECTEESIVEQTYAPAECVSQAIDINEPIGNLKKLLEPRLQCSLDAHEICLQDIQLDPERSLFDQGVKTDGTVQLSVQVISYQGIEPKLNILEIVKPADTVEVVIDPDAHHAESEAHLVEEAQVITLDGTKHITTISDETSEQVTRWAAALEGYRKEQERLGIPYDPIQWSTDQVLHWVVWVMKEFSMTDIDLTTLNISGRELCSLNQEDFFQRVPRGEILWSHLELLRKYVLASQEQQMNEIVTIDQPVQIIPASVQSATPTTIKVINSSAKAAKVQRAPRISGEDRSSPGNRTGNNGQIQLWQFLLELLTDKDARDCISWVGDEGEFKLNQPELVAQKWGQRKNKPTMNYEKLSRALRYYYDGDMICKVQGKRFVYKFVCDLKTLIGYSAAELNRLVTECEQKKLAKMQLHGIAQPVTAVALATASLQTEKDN
# Outline: as §1
# ERG = target: T4, ERG (Homo sapiens, UniProt P11308 1-479); settings: protein: recombinant; tags: N-terminal GST; dsDNA, one strand shown
# T4 sequence: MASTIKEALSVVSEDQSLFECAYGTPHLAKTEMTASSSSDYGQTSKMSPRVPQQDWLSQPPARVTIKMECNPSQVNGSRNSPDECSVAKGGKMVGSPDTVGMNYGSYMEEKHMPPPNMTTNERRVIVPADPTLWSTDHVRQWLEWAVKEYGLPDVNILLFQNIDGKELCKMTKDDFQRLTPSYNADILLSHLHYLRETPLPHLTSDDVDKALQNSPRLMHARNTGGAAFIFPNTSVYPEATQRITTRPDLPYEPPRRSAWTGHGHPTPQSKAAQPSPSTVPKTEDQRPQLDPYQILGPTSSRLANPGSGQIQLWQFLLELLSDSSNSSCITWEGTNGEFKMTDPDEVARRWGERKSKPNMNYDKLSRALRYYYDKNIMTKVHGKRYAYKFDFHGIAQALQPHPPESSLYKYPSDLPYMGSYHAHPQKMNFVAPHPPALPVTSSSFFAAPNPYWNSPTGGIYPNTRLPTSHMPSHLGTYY
# Outline: as §1
# ELF1 = ELF1 (Homo sapiens, UniProt P32519 1-619); settings: protein: recombinant; tags: N-terminal GST; dsDNA, one strand shown
# Outline: as §1
# EHF = target: T5, EHF (Homo sapiens, UniProt Q9NZC4 1-300); settings: protein: recombinant; tags: N-terminal GST; dsDNA, one strand shown
# T5 sequence: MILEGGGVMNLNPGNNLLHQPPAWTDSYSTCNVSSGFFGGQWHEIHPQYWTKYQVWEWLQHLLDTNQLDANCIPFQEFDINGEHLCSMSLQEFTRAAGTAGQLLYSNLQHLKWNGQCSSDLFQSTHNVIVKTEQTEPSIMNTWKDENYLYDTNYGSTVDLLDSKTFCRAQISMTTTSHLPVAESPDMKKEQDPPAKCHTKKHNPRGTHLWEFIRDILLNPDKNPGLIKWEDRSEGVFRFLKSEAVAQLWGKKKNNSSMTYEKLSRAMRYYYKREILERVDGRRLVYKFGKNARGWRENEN
# Outline: as §1
# SPI1 = SPI1 (Homo sapiens, UniProt P17947 1-270); settings: protein: recombinant; tags: N-terminal GST; dsDNA, one strand shown
# Outline: as §1
# SPIB = SPIB (Homo sapiens, UniProt Q01892 1-262); settings: protein: recombinant; tags: N-terminal GST; dsDNA, one strand shown
# Outline: as §1
# ELK3 = target: T6, ELK3 (Homo sapiens, UniProt P41970 1-407); settings: protein: recombinant; tags: N-terminal GST; dsDNA, one strand shown
# T6 sequence: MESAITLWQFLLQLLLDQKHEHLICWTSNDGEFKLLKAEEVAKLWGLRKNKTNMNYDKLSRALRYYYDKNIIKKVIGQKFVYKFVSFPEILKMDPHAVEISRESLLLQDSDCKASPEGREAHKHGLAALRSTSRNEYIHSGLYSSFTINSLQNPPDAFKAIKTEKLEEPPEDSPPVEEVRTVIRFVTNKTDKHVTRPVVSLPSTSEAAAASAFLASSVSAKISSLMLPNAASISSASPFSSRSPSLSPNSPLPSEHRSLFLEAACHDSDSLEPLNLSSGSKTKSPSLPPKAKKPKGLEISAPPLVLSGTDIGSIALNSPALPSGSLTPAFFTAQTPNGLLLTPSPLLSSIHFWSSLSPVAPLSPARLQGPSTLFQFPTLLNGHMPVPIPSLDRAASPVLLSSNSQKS
# Outline: as §1
# FEV = target: T7, FEV (Homo sapiens, UniProt Q99581 1-238); settings: protein: recombinant; tags: N-terminal GST; dsDNA, one strand shown
# T7 sequence: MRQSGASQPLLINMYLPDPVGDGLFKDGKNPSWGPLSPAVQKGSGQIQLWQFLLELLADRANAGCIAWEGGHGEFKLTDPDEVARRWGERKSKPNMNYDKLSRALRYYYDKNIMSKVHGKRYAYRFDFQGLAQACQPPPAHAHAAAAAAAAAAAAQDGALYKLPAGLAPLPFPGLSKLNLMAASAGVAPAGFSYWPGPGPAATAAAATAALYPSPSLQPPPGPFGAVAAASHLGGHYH
# Outline: as §1
# ETV5 = ETV5 (Homo sapiens, UniProt P41161 1-510); settings: protein: recombinant; tags: N-terminal GST; dsDNA, one strand shown
# Outline: as §1
# HSF1 = HSF1 (Homo sapiens, UniProt Q00613 1-529); settings: protein: recombinant; tags: N-terminal GST; chain copies: 3; dsDNA, one strand shown
# Outline: as §1
# SPIC = target: T8, SPIC (Homo sapiens, UniProt Q8N5J4 1-248); settings: protein: recombinant; tags: N-terminal GST; dsDNA, one strand shown
# T8 sequence: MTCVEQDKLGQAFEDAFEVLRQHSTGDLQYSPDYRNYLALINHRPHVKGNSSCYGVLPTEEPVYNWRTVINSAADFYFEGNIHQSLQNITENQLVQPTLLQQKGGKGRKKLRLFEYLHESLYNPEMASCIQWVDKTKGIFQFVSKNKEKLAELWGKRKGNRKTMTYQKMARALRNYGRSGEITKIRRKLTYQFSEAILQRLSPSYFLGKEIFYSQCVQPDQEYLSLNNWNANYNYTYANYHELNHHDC
# Outline: as §1
# ELF4 = ELF4 (Homo sapiens, UniProt Q99607 1-663); settings: protein: recombinant; tags: N-terminal GST; dsDNA, one strand shown
# Outline: as §1
# ETV2 = target: T9, ETV2 (Homo sapiens, UniProt O00321 1-342); settings: protein: recombinant; tags: N-terminal GST; dsDNA, one strand shown
# T9 sequence: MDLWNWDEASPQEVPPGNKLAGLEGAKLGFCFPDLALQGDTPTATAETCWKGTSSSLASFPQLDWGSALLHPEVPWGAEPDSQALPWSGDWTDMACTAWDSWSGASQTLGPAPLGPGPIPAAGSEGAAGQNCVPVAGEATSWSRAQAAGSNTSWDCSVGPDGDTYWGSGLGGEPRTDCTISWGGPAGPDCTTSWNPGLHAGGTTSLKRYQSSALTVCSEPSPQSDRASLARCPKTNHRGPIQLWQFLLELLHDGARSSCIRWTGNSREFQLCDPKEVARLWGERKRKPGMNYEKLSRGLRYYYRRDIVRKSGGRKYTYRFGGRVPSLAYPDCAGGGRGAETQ
# Outline: as §1
# ELF3 = target: T10, ELF3 (Homo sapiens, UniProt P78545 1-371); settings: protein: recombinant; tags: N-terminal GST; dsDNA, one strand shown
# T10 sequence: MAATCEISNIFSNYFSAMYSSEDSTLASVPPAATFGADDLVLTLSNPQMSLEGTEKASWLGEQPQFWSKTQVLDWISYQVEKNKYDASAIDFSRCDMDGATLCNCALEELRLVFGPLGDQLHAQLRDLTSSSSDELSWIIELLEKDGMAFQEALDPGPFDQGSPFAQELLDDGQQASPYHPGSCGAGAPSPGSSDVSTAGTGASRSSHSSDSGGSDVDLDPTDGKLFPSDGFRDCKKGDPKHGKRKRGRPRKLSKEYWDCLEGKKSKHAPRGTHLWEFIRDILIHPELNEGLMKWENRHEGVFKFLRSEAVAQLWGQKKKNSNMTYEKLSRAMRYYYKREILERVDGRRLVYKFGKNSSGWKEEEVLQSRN
# Outline: as §1
# CRX = CRX (Homo sapiens, UniProt O43186 1-299); settings: protein: recombinant; tags: N-terminal GST; dsDNA, one strand shown
# Outline: as §1
# ETV1 = ETV1 (Homo sapiens, UniProt P50549 1-477); settings: protein: recombinant; tags: N-terminal GST; dsDNA, one strand shown
# Outline: as §1
# CRX, sequence (O43186 whole entry): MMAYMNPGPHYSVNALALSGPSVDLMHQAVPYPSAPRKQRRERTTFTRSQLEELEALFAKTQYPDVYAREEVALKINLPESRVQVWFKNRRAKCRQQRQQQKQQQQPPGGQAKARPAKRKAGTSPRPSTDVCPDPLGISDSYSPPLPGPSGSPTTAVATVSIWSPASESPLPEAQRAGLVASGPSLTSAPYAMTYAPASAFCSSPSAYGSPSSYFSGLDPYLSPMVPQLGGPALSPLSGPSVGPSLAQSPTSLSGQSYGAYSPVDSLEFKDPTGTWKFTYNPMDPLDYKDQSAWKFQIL
# ELF4, sequence (Q99607 whole entry): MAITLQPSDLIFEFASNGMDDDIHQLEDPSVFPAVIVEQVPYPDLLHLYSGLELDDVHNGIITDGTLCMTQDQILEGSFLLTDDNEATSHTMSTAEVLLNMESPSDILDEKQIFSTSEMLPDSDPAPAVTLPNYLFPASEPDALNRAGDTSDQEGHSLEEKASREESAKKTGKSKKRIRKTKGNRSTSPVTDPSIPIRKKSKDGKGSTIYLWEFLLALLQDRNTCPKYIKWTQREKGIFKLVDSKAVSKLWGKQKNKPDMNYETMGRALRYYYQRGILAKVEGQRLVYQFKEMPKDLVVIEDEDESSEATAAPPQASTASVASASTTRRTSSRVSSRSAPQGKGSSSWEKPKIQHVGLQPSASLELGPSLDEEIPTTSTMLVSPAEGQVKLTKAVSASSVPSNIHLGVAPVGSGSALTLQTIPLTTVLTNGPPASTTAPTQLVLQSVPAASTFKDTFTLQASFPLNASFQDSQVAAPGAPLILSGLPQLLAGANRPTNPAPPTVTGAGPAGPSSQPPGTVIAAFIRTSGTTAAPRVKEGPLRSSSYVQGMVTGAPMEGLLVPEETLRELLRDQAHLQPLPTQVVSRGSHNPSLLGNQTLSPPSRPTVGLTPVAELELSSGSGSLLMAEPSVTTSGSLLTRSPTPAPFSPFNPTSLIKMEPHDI
# ETV1, sequence (P50549 whole entry): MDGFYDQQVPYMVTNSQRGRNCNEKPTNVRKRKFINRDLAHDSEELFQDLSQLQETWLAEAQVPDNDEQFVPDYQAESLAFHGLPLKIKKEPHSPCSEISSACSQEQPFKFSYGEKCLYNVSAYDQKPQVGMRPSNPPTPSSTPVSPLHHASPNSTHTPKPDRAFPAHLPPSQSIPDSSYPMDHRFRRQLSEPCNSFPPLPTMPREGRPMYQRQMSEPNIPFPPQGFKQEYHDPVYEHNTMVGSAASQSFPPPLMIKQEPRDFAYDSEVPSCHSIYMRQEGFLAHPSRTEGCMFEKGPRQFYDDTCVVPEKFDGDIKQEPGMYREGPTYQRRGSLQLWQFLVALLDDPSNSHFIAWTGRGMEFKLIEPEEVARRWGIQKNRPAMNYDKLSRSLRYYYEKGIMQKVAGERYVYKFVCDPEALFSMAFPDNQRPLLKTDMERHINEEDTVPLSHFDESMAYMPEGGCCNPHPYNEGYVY
# SPIB, sequence (Q01892 whole entry): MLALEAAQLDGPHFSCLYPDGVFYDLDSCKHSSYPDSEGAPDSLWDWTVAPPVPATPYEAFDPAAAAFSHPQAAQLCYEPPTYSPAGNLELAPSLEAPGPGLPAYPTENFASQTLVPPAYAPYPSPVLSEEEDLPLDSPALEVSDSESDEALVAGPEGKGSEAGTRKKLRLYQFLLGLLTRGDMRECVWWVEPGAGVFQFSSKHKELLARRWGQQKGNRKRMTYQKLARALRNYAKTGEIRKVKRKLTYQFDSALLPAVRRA
# ELF1, sequence (P32519 whole entry): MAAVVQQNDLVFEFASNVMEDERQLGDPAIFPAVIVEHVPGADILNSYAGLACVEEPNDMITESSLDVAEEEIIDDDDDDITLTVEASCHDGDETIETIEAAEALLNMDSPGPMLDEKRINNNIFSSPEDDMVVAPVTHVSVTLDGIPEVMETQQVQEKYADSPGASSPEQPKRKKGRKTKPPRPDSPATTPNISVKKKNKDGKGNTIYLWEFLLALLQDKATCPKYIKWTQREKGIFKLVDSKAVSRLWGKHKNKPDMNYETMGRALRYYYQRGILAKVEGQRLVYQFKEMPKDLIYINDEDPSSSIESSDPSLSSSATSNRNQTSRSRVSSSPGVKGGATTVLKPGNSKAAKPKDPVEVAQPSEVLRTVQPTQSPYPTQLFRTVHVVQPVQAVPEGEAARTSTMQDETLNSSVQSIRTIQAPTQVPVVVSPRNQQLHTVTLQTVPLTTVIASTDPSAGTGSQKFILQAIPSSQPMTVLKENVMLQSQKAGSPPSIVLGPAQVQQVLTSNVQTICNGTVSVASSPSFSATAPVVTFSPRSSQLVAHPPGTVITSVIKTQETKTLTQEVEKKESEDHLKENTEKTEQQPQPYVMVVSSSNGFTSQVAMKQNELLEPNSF
# ETV5, sequence (P41161 whole entry): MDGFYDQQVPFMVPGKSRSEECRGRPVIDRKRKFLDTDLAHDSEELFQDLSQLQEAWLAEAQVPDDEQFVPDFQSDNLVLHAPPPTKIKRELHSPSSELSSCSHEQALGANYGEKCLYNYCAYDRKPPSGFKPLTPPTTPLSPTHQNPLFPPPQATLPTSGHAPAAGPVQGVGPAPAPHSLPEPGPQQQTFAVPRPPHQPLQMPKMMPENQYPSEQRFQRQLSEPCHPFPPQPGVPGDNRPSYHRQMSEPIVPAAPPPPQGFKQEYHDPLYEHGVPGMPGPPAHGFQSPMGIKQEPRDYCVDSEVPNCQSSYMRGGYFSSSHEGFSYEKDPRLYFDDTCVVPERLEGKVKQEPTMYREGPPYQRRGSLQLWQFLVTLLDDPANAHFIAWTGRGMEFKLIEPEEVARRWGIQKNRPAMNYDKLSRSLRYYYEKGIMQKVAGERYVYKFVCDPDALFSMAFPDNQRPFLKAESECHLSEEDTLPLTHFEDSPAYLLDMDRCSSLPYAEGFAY
# HSF1, sequence (Q00613 whole entry): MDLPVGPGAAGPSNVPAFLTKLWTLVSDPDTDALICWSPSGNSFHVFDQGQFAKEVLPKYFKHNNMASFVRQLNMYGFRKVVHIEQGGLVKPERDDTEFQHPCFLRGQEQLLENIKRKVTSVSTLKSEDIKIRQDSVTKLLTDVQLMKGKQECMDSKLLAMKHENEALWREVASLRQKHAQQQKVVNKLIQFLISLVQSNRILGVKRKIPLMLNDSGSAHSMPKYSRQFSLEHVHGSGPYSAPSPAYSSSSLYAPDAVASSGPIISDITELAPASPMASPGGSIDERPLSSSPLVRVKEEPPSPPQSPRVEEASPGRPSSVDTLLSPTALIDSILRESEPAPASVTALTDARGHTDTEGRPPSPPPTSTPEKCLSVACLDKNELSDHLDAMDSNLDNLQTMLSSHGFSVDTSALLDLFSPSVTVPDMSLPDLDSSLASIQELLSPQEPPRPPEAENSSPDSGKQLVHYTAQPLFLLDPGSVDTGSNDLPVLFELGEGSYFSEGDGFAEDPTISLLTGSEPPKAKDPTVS
sequence,measurement,setting,value
ACTTAG,binding signal,FLI1,"1.04 fold enrichment (6-mer frequency, TF over GST control)"
same,binding signal,ELK1,"1.06 fold enrichment (6-mer frequency, TF over GST control)"
same,binding signal,GABPA,"1.11 fold enrichment (6-mer frequency, TF over GST control)"
same,binding signal,ERG,"1.09 fold enrichment (6-mer frequency, TF over GST control)"
same,binding signal,ELF1,"1.05 fold enrichment (6-mer frequency, TF over GST control)"
same,binding signal,EHF,"1.11 fold enrichment (6-mer frequency, TF over GST control)"
same,binding signal,SPI1,"1.05 fold enrichment (6-mer frequency, TF over GST control)"
same,binding signal,SPIB,"1.11 fold enrichment (6-mer frequency, TF over GST control)"
same,binding signal,ELK3,"1.17 fold enrichment (6-mer frequency, TF over GST control)"
same,binding signal,FEV,"1.03 fold enrichment (6-mer frequency, TF over GST control)"
same,binding signal,ETV5,"1.16 fold enrichment (6-mer frequency, TF over GST control)"
same,binding signal,HSF1,"1.27 fold enrichment (6-mer frequency, TF over GST control)"
same,binding signal,SPIC,"1.1 fold enrichment (6-mer frequency, TF over GST control)"
same,binding signal,ELF4,"1.03 fold enrichment (6-mer frequency, TF over GST control)"
same,binding signal,ETV2,"1.12 fold enrichment (6-mer frequency, TF over GST control)"
same,binding signal,ELF3,"1.2 fold enrichment (6-mer frequency, TF over GST control)"
same,binding signal,CRX,"1.72 fold enrichment (6-mer frequency, TF over GST control)"
same,binding signal,ETV1,"1.04 fold enrichment (6-mer frequency, TF over GST control)"
